Our source for the Potency values is PubChem BioAssay (NCATS).

Each structure is given as a SMILES string. Inconclusive results are not listed. Entries that show only a call come without a potency. The source made the active and inactive calls. Calls come from the whole dose curve; as a rule, active = well fitted cell-killing curve with a large enough effect; inconclusive = small, poorly fitted or top-dose-only effect; inactive = flat fitted curve, though single readings scatter.
Potency is the fitted concentration of half-maximal effect.

A short description of the test: qHTS of pediatric cancer cell lines to identify multiple opportunities for drug repurposing: Primary screen for BT-37 cells (AID 1347094). The settings on record: BT-37 viability, CellTiter-Glo luminescence, 48 h; series mostly up to 57.3 µM. From the text:
Drug repurposing or repositioning has been offered as a strategy for drug development in oncology programs. This approach has special potential for childhood cancers and other rare or orphan diseases, where the expected return on new drug development has been a disincentive to pharmaceuticals. […] In this project we exploit the poly-pharmacology of drugs to discover new indications via phenotypic screening of a panel of 19 well-characterized cell lines derived from solid tumors seen in children and adolescents. The goal is to identify approved drugs with previously unrecognized anticancer properties that has the potential to reveal new mechanisms and biological processes involved in carcinogenesis or drug resistance. We employed a titration-based paradigm (quantitative high-throughput screening or qHTS), where all compounds were tested at multiple concentrations for their effect on cell viability. Concentration-response curves (CRCs) were derived directly from the primary screen, and both potency and efficacy values were used to identify compounds with robust bioactivity profiles. We screened the NIH Chemical Genomics Center (NCGC) Pharmaceutical Collection (NPC) and Mechanism Interrogation Plate (MIPE) small molecule collections of approved and investigational compounds against these cell lines; and measured metabolically active cells after 48 hours of compound treatment as a proxy for cell viability. […] Assay Submitter: Nathalia J. Martinez, National Center for Advancing Translational Sciences, National Institutes of Health, Rockville, MD, USA; email: natalia.martinez@nih.gov Shen, M et al. Quantitative high-throughput phenotypic screening of pediatric cancer cell lines identifies multiple opportunities for drug repurposing. Oncotarget 2017 Dec 19;9(4):4758-4772. PMID 29435139.
The cells were obtained from University of North Carolina (UNC), Pediatric Preclinical Testing Program (PPT), and Coriell Institute (CI). qHTS cell viability assay: Cells were assayed in growth media at a density of 500-1,000 cells/well. Five microliters of cells were dispensed into 1,536-well, white, solid-bottom, TC-treated plates (Greiner Bio One) using a multidrop dispenser and incubated at 37 degrees C, 5% CO2, under a humidified atmosphere for 5 hours. Twenty-three nanoliters of compounds and controls (neutral control DMSO or positive control bortezomib at final concentration of 2.3 µM) were subsequently transferred by Kalypsys pintool. For primary screens, the MIPE collection was tested at 11-point dilutions (final concentrations range from 0.78 nM to 46 µM) and the NPC collection at 8-point dilutions (final concentrations range from 0.59 nM to 46 µM). Compounds tested in follow-up screens were assayed at 11-point dilutions. Cells were incubated for 48 hours, followed by addition of 3 µL of CellTiter-Glo (Promega). After a 15 min incubation at room temperature, samples were analyzed for luminescence intensity using a ViewLux High-throughput CCD imager equipped with clear filters.
(In general: In qHTS, concentration-response curves come from the screen itself.)
Take `O=C(CCCl)NCc1ccccc1`: the Potency entry is “inactive”.
For `CC(COc1ccccc1)NN` (stereo not given) the value was “inactive”; for `O=C1Nc2ccccc2C1(c1ccc(O)cc1)c1ccc(O)cc1`, “inactive”; for `CN=C(N)NC(=O)Nc1c(C)cccc1C`, “inactive”.
For `C[N+](C)(CCOc1ccccc1)Cc1cccs1` the value was “inactive”; for `COC(=O)c1cc(Cl)ccc1NS(=O)(=O)C(F)(F)F`, “inactive”; for `CO/N=C(/C(=O)N[C@@H]1C(=O)N2C(C(=O)OCOC(=O)C(C)(C)C)=C(C)CS[C@H]12)c1csc(N)n1`, “inactive”.
Take `CC(=O)OCC(=O)[C@@]1(O)[C@H](OC(C)=O)C[C@H]2[C@@H]3CCC4=CC(=O)C=C[C@]4(C)[C@@]3(F)[C@@H](O)C[C@@]21C`: the Potency result is “inactive”.
Then `CN1CCN(N)CC1`, with “inactive”; and `Cc1ccc2c(Cl)cc(Cl)c(O)c2n1`, with “inactive”; and `CC(C(=O)O)c1ccc(/C=C2\CCCCC2=O)cc1` (stereo not given), with “inactive”.
In the case of `CC(C)=CCC/C(C)=C/CC/C(C)=C/CCC(=O)OC/C=C(\C)CCC=C(C)C`, the Potency entry is “inactive”.
Consider `CSCC[C@H](NC(=O)[C@H](Cc1c[nH]c2ccccc12)NC(=O)CCNC(=O)OC(C)(C)C)C(=O)N[C@@H](CC(=O)O)C(=O)N[C@@H](Cc1ccccc1)C(N)=O`, for which the Potency result was “inactive”.
Regarding `O=C(CCCCCCCCC#CI)Oc1ccccc1`, the Potency entry is “inactive”.
Turning to `O=C1c2ccccc2CCc2ccccc21`, the Potency entry is “inactive”.
Consider `Cc1nc(C2CCCCC2)c(-c2ccc(S(N)(=O)=O)c(F)c2)o1`, for which the Potency result was “inactive”.
Regarding `CCOC(=O)Cn1cccc1-c1nc(-c2ccc(OC)cc2)c(-c2ccc(OC)cc2)s1`, the Potency result is “inactive”.
Then `Nc1ccc([N+](=O)[O-])c(C(F)(F)F)c1`, with “inactive”; and `C#CC(C)(CC)OC(=O)c1ccccc1C(=O)O` (stereo not given), with “inactive”; and `CC(=O)O[C@@H]1C(=O)O[C@@H]2[C@H]1OC(=O)[C@@H]2OC(C)=O`, with “inactive”.
`O=C1CC(c2ccc(Cl)cc2)CC(=O)N1`: the Potency entry is “inactive”.
Then `CCOc1ncc(F)c(=O)[nH]1`, with “inactive”; and `Cc1cccc(C)c1NC(=O)c1cc(S(N)(=O)=O)c(Cl)cc1O`, with “inactive”.
Then `CC(=O)O[C@@H]1CC2C3CCc4cc(OC(=O)c5ccccc5)ccc4C3CCC2(C)[C@H]1OC(C)=O` (stereo not given in full), with “inactive”; and `OC(CCCN1CCCCC1)(c1ccccc1)c1ccccc1`, with “inactive”; and `Nc1c(NC/C=C\COc2cc(CN3CCCCC3)ccn2)c(=O)c1=O`, with “inactive”.
Consider `CC(C)C(C)(C)C(C)(C)C(C)(C)S`, for which the Potency result is “inactive”.
For the compound `CCC1=C[C@@H]2CN(C1)Cc1c([nH]c3ccccc13)[C@@](C(=O)OC)(c1cc3c(cc1OC)N(C)[C@H]1[C@@](O)(C(=O)OC)[C@H](OC(C)=O)[C@]4(CC)C=CCN5CC[C@]31[C@@H]54)C2`, the Potency was 27.6 nM (active).
For `N=C(N)c1ccc(OCCCOc2ccc(C(=N)N)cc2)cc1` the value was “inactive”.
Regarding `Nc1ncnc2nc[nH]c12`, the Potency entry was “inactive”.
`CCNC(=O)NCCCOc1cccc(CN2CCCCC2)c1`: the Potency entry is “inactive”.
For `NS(=O)(=O)c1ccc(N2CCCCS2(=O)=O)cc1`, the Potency entry is “inactive”.
With `O=C(O)CCCC[P+](c1ccccc1)(c1ccccc1)c1ccccc1`, the Potency entry was “inactive”.
For `CCc1cc(S(=O)(=O)O)c2cc(C(C)C)cccc1-2` the value was “inactive”; for `O=C1CC2(CCCC2)CC(=O)N1`, “inactive”; for `CN1[C@@H]2CC[C@H]1CC(NC(=O)n1c(=O)[nH]c3ccccc31)C2` (stereo not given in full), “inactive”.
Take `CC(=O)OC/C=C(C)/C=C/C=C(C)/C=C/C1=C(C)CCCC1(C)C`: the Potency result is “inactive”.
Regarding `NC(=O)NS(=O)(=O)c1ccc(Cl)cc1`, the Potency entry was “inactive”.
Regarding `CC(C)(C)c1cc(C=O)cc(C(C)(C)C)c1O`, the Potency entry is “inactive”.
On to `C/C(=C1\CCOC(=O)S1)N(C=O)Cc1cnc(C)nc1N`, for which the Potency entry is “inactive”.
